Values without a mark were called inactive. Calls of active or inactive are those of the source.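 The calls were made as follows, unless noted: active = mean inhibition above 46.5%, the solvent-only control mean plus 3 SD; inactive = the rest.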
Tests used:
[1] = tested on: transactivating tegument protein VP16 (Human herpesvirus 1); assay: VP16 transactivation reporter inhibitors, counter-screen for SRC2 inhibitor project, cell-based, luminescence, single concentration (AID 652007; in the data active = inhibition above about 36%); details: cell-based VP16 transactivation luciferase reporter, at 8.9 µM, hits give high values
[2] = biological target: Nuclear receptor coactivator 2 (Homo sapiens) (UniProt Q15596); assay: SRC2 coactivator transcriptional activity inhibitors, confirmation, cell-based, luminescence, HEK293, triplicate (AID 652008); details: HEK293 GAL4-SRC2 luciferase reporter, at 8.9 µM, hits give high values;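 also: 0% = DMSO-treated cells and 100% = Gossypol at 36 µM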
Chain of Nuclear receptor coactivator 2 (Homo sapiens) (Q15596 whole entry, looked up, the tested form may be a part): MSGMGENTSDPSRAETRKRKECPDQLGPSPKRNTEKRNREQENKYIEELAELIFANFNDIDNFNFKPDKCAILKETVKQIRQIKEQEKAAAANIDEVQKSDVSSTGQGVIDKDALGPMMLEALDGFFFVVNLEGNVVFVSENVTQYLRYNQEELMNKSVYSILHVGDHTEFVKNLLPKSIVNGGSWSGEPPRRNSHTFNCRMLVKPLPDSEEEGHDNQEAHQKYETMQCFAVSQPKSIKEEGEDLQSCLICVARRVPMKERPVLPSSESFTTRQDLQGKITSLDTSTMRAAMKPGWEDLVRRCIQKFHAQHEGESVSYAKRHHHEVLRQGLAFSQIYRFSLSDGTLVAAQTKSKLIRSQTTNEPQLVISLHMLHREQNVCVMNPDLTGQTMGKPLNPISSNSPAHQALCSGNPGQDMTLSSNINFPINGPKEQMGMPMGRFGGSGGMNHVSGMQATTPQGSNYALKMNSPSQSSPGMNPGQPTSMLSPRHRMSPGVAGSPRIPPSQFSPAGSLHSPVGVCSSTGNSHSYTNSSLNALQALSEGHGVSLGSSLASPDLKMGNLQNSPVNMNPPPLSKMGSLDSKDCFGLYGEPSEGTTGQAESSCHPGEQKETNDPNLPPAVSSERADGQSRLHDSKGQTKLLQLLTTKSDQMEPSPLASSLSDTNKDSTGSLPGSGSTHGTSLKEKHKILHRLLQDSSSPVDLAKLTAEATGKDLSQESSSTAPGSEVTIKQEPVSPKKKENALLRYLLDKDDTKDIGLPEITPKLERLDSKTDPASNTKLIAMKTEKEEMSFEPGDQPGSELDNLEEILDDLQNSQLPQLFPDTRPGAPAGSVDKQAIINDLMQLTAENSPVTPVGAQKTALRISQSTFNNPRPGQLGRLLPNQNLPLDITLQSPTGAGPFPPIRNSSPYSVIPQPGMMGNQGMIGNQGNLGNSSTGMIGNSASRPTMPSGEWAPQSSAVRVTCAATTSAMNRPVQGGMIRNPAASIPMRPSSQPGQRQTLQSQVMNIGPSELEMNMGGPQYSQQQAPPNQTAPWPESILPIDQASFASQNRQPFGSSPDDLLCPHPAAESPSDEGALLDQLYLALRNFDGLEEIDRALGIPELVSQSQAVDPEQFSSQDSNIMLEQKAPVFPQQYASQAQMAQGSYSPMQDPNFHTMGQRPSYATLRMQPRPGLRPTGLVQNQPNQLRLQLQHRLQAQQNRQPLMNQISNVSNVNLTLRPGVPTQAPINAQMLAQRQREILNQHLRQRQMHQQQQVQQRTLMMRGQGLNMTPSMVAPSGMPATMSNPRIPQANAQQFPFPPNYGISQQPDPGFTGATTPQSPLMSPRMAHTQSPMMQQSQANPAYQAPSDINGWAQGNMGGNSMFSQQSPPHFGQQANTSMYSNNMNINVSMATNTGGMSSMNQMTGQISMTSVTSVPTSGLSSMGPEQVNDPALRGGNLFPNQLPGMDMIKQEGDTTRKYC

## Cc1ccc(C(=O)NC(=S)Nc2ccc(-c3cc4ccccc4oc3=O)cc2)c(C)c1
[1]
  inhibition: -3.58%
[2]
  inhibition: 19.5%

## CCc1cc(CNC(=O)c2ccc3nc(Cc4ccc(OC)c(OC)c4)oc3c2)on1
[1]
  inhibition: 9.61%
[2]
  inhibition: 26.6%

## Cc1ccc(C(=O)OCC(=O)NC2CCCC(C)C2C)cc1S(=O)(=O)N1CCCCC1 (stereo unspecified)
[1]
  inhibition: -10.8%
[2]
  inhibition: 9.97%

## Cc1ccc2nc(-c3cc(N)cc(N)c3)oc2c1
[1]
  inhibition: -8.66%
[2]
  inhibition: 38.3%

## O=C(O)c1ccccc1C(=O)Nc1ccc(Oc2ccc3ccccc3c2)cc1
[1]
  inhibition: 36.4% (active)
[2]
  inhibition: 28%

## COc1cc2[nH]c(=O)n(CCCCCC(=O)NCCCN3CCCC3=O)c(=O)c2cc1OC
[1]
  inhibition: 7.78%
[2]
  inhibition: -9.47%

## COC(=O)c1c(N)sc(C(=O)NCCc2ccccc2)c1C
[1]
  inhibition: -1.83%
[2]
  inhibition: 49.4% (active)

## CCN(CC)S(=O)(=O)c1ccc(NC2c3ccccc3C(=O)N2Cc2ccco2)cc1 (stereo unspecified)
[1]
  inhibition: -12.8%
[2]
  inhibition: -30.1%

## COC(=O)COc1ccc(S(=O)(=O)Nc2ccc3c(c2)OCCO3)cc1C
[1]
  inhibition: -11.5%
[2]
  inhibition: 6.48%

## O=C(O)CCC(=O)Nc1ccc(NC(=O)c2ccc(Cl)cc2Cl)c(Cl)c1
[1]
  inhibition: -5.8%
[2]
  inhibition: -2.71%

## O=C(Nc1ccc(N2CCOCC2)cc1)c1cnsn1
[1]
  inhibition: -8.19%
[2]
  inhibition: 34.3%

## Oc1cccc2c(NC(=S)Nc3ccc(SC(F)F)cc3)cccc12
[1]
  inhibition: -23.5%
[2]
  inhibition: 53.1% (active)

## O=C(CSCc1ccc(C(=O)O)cc1)Nc1ccccc1
[1]
  inhibition: -18.8%
[2]
  inhibition: -31.5%

## O=C1N[C@@H](Cc2ccccc2)C(=O)N2[C@H]1CSCCS2(=O)=O
[1]
  inhibition: -5.16%
[2]
  inhibition: -25.1%

## N#Cc1c(NC(=O)CSc2ncn[nH]2)sc2c1CCCC2
[1]
  inhibition: 84% (active)
[2]
  inhibition: 88.2% (active)

## Cc1ccc2c(c1)N(C(C)C(=O)NCc1ccc3c(c1)OCO3)C(=O)CO2 (stereo unspecified)
[1]
  inhibition: -10.5%
[2]
  inhibition: -19.4%

## COc1ccccc1/C=C1\SC(=S)N(CCC(=O)NCCCn2ccnc2)C1=O
[1]
  inhibition: -0.06%
[2]
  inhibition: 1.79%

## CCOC(=O)COc1ccc(S(=O)(=O)N2CCN(c3ccc(OC)cc3)CC2)cc1
[1]
  inhibition: 3.67%
[2]
  inhibition: -1.53%

## Cc1ccc(NC(=O)Cn2cccc2C2=NC(c3ccccc3)CO2)cc1C (stereo unspecified)
[1]
  inhibition: -8.04%
[2]
  inhibition: -4.44%

## CCOC(=O)C1=C[C@@H](C(C)(C)C)N(S(=O)(=O)c2ccc(C)cc2)[C@H]1c1ccc(Cl)c(Cl)c1
[1]
  inhibition: 7.53%
[2]
  inhibition: 17.4%

## CCOc1ccc(C(=O)C(CN2CCOCC2)c2ccccc2)cc1 (stereo unspecified)
[1]
  inhibition: 14.2%
[2]
  inhibition: 42.6%

## CCOC(=O)c1c(NC(=O)/C=C/C(=O)O)sc(C)c1-c1ccc(C(C)(C)C)cc1
[1]
  inhibition: 32.9%
[2]
  inhibition: 17.2%

## Cc1nc2cc(-c3ccccc3)nn2c(C)c1CCC(=O)N1CCN(c2ccccc2)CC1
[1]
  inhibition: 3.67%
[2]
  inhibition: 52.6% (active)

## Cc1nc(NCc2ccco2)c2c(C)c(C)sc2n1
[1]
  inhibition: 12%
[2]
  inhibition: 38%

## O=S1(=O)CCS(=O)(=O)C1c1ccccc1
[1]
  inhibition: 15.8%
[2]
  inhibition: -3.12%

## CCCC(O)(CCC)C(=O)NN(C(=O)CCl)c1ccccc1
[1]
  inhibition: 8.55%
[2]
  inhibition: 30.1%

## O=S(=O)(c1cc(C(F)(F)F)ccc1Cl)N1CCN(c2ncnc3ccccc23)CC1
[1]
  inhibition: 17.2%
[2]
  inhibition: 18.7%

## COCCNC(=O)CN(C(=O)c1ccc(N2CCCC2)nc1)c1ccc(F)c(Cl)c1
[1]
  inhibition: -5.77%
[2]
  inhibition: -19.2%

## COc1ccc(-c2nnc(SCc3cccc(F)c3)n2-c2ccccc2)cc1
[1]
  inhibition: -12.4%
[2]
  inhibition: -7.06%

## CN(C)Cc1ccc(-c2nc3cccc4c3n2CCNC4=O)cc1
[1]
  inhibition: -27.9%
[2]
  inhibition: 6.56%

## CCn1nc(NS(=O)(=O)c2ccc([N+](=O)[O-])cc2)c2cc3ccc(C)cc3nc21
[1]
  inhibition: 10.1%
[2]
  inhibition: -26.1%

## O=[N+]([O-])c1cc(Br)c(Nc2ccccc2)c([N+](=O)[O-])c1
[1]
  inhibition: -21.9%
[2]
  inhibition: -12.5%

## CCC(C)[C@H](NC(=O)C1CC(=O)N(c2ccc(OC)cc2)C1)C(=O)N1CCCCC1 (stereo partly specified)
[1]
  inhibition: 6.37%
[2]
  inhibition: 10.3%

From PubChem BioAssay
